Test results as given in PubChem BioAssay AID1272365 (Small Molecule Screening Facility, UW Madison, 2018).
Several values for one entry are separate records, joined by “and”; a condition that tells them apart may be missing. Equal values may be shown once. Hit rate of the full screen: of about 430,000 compounds, about 2,600 (0.6%) were called active. No stated cut-off is given here; in the data, active means inhibition mostly above about 37% (no sharp cut-off); inactive means mostly below about 20%. For the sample, actives were picked, then their nearest neighbours and some compounds at random.

Tested on: PriA–SSB C-terminal tail interaction (Klebsiella pneumoniae)
Experiment: inhibitors of Klebsiella pneumoniae PriA binding to SSB C-terminal tail, primary screen, biochemical, AlphaScreen (AID 1272365);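 on inhibition: plate controls were negative control peptide for no effect and reference peptide for full effect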
Settings: AlphaScreen SSBct-PriA binding, biotinylated peptide; at 33 µM, stronger effect = higher value

Row | Structure (SMILES) | inhibition
1 | CC(C)NC(=O)c1ccccc1Nc1c([N+](=O)[O-])cc(C(F)(F)F)cc1[N+](=O)[O-] | 56% (active)
2 | COc1ccc(C)cc1NC(=O)Cc1csc(NS(=O)(=O)c2ccccc2)n1 | 6% (inactive)
3 | Cc1c(NC(=O)COc2cccc(OCCC(C)C)c2)c(=O)n(-c2ccccc2)n1C | -3% (inactive)
4 | CCSc1ccccc1C(=O)N1CCN(C(=O)C2CC2c2ccccc2)CC1 (centres undefined) | -7% (inactive)
5 | CC(=O)c1ccc(S(=O)(=O)N2CC(S(=O)(=O)c3ccc(Cl)cc3)C2)cc1 | -15% (inactive)
6 | O=C(CSc1nnc(-c2ccc3c(c2)OCCO3)o1)Nc1nc(-c2ccccc2)cs1 | -3% (inactive)
7 | COc1cccc(Cn2cc(C(=O)c3ccccc3)c(=O)c3cc4c(cc32)OCCO4)c1 | -13% (inactive)
8 | NS(=O)(=O)c1ccc(CCNC(=O)C(=O)Nc2nc3ccccc3s2)cc1 | -20% (inactive)
9 | CC(C)C(=NNc1ccccc1[N+](=O)[O-])c1ccccc1 | 64.3% (active)
10 | O=C(NC[C@H]1CCCN1c1ccccc1)c1cc(-c2ccco2)[nH]n1 | 47% (active)
11 | CCc1ccccc1NC(=O)Nc1ccc(Nc2cc(-n3cccn3)ncn2)cc1 | -23% (inactive)
12 | CCOc1ccc(NC(=O)CCS(=O)(=O)c2cccc3nsnc23)cc1 | -12% (inactive)
13 | COc1ccc(-c2nnc(SCC(=O)Nc3cccnc3Cl)n2C)cc1 | 2.83% (inactive)
14 | COc1ccc(-c2nnc(SC(=O)N3c4ccccc4Sc4ccccc43)o2)cc1 | 42.2% (active)
15 | C[C@H](O)CN1CCN(C(=O)c2nc3ccccc3s2)CC1 | -1% (inactive)
16 | O=c1oc2ccccc2cc1-c1nc(-c2ccncc2)n[nH]1 | 0% (inactive)
17 | COc1ccc(CC(=O)NCC(c2ccsc2)N2CCc3ccccc3C2)cc1 (centres undefined) | -5% (inactive)
18 | Cc1cc(SCC(=O)Nc2ccc(OC(F)F)cc2)nc2ccccc12 | -2% (inactive) and -21% (inactive)
19 | CC(Cc1cccs1)NC(=O)Cc1ccccc1Cl (centres undefined) | -11% (inactive)
20 | O=C(c1ccccn1)N1CC(N2C(=O)CCC2=O)C1 | -11% (inactive)
21 | O=C(COC(=O)c1cccc(I)c1)c1ccc(-n2nncc2-c2ccccc2)cc1 | -4% (inactive)
22 | COc1cc(NC(=O)CSc2ccc(-c3cccnc3)nn2)cc(OC)c1 | 6.7% (inactive)
23 | Cc1onc(-c2ccccc2Cl)c1C(=O)NCCCS(=O)(=O)N1CCN(c2ccccn2)CC1 | -12% (inactive)
24 | CCOC(=O)c1sc(=NC(=O)CCCSc2ccc(OC)cc2)n(C)c1C | 2% (inactive)

Row | Structure (SMILES) | inhibition
25 | CCOc1ccccc1C(=O)N1CCC(Oc2cccc(C)n2)CC1 | -8% (inactive)
26 | COc1ccc(C)cc1NC(=O)CSc1ncc(-c2ccccc2)n1C | -3% (inactive)
27 | CC(=O)N(C)c1ccc(OC[C@@H](O)CN(c2ccc(C)cc2)S(=O)(=O)c2ccc(C)cc2)cc1 | -17% (inactive)
28 | Cc1cccc(NC(=O)Nc2ccc(Nc3ccc(-n4cccn4)nn3)cc2)c1C | 66% (active) and 33% (inactive)
29 | Cc1nn(C)c(C)c1S(=O)(=O)NCC1CCN(c2ccccn2)CC1 | 2% (inactive)
30 | COc1ccc(/C=N\N=C2\NC(=O)C(CC(=O)NC(N)=O)S2)c(C(=O)O)c1OC (centres undefined) | -10% (inactive)
31 | O=C(NC(=S)Nc1ccccc1C(=O)O)c1ccc(-c2ccc(Br)cc2)o1 | 3.73% (inactive)
32 | COc1ccc(NC(=O)Nc2nnc(SCC(=O)Nc3cccc([N+](=O)[O-])c3)s2)cc1 | -16% (inactive)
33 | Cc1ccc2cc(CCNC(=O)c3c(-c4ccccc4Cl)noc3C)c(=O)[nH]c2c1 | 4.89% (inactive)
34 | COc1ccc2nc(N(CCN(C)C)C(=O)c3ccc(S(=O)(=O)N4CCCc5ccccc54)cc3)sc2c1 | 41% (active)
35 | COc1ccc(OC)c(C(=O)Nc2ccc3nc(N4CCN(C)CC4)sc3c2)c1 | 6% (inactive) and -21% (inactive)
36 | CC(=NNC(=O)c1c[nH]c2ccccc12)c1ccccn1 | 75.7% (active)
37 | S=c1[nH]nc(COc2ccccc2)o1 | -8% (inactive)
38 | Oc1c(CN2CCCC2)cc(Cl)c2cccnc12 | 103% (inactive)
39 | c1ccc(-c2nnc3c4ccccc4c4ccccc4c3n2)nc1 | 81% (active)
40 | O=C(c1cccs1)c1ccc(CNS(=O)(=O)CCOc2ccccc2)s1 | -4% (inactive)
41 | O=C(c1ccc(Br)o1)N1CCC(CSc2ccccn2)CC1 | 7% (inactive)
42 | Cc1ccc(NC(=O)COC(=O)CCc2nc3ccccc3n2-c2ccccc2)c(C)c1 | 4.81% (inactive)
43 | O=C(NCC(c1ccco1)N1CCc2ccccc21)C(=O)Nc1ccccc1[N+](=O)[O-] (centres undefined) | 42% (active)
44 | O=C(NCc1ccc2c(c1)OCO2)c1csc(Nc2ccccc2)n1 | 0% (active)
45 | Cn1c(=O)c2nc(SCC(=O)Nc3ccc(F)c([N+](=O)[O-])c3)n(C)c2n(C)c1=O | -5% (inactive)
46 | CCOC(=O)CSc1nc2cc(OC)c(OC)cc2c2nc(CCn3nc(C)cc3C)nn12 | 3% (inactive)
47 | O=C(ON=Cc1ccc(N2CCCCC2)c([N+](=O)[O-])c1)c1c(F)cccc1F | 41.1% (active)
48 | CC(=O)Nc1cccc(C(C)=NNc2ccc(S(=O)(=O)Nc3ccccc3C(=O)O)cc2[N+](=O)[O-])c1 | 12% (inactive)

Row | Structure (SMILES) | inhibition
49 | Cc1noc(CNC(=O)NCc2cccs2)n1 | -6% (inactive)
50 | O=C(NCC(F)(F)F)C1CCN(c2cc(-n3cncn3)ncn2)CC1 | 4% (inactive)
51 | CC(C)c1ccc(/C=C2\CC/C(=C\C=NN(C)C)C2=O)cc1 | 5.12% (inactive)
52 | CN(C)c1ccc(/C=N\NC(=O)c2ccccc2O)cc1 | -18% (inactive)
53 | Cc1cc(S(=O)(=O)N2CCOC23CCN(C(=O)c2cc(=O)c4ccccc4o2)CC3)ccc1F | -9% (inactive)
54 | Cc1ccccc1OCC(=O)NCCS(=O)(=O)N1CCN(Cc2ccccc2)CC1 | -5% (inactive)
55 | CC1CCN(C(=O)Cn2c(-c3ccncc3)nc3ccccc32)CC1 | 4% (inactive)
56 | Cc1cc(NC(=O)C(C)(C)CCl)n(-c2ncnc3c2cnn3-c2cccc(C)c2C)n1 | 11% (inactive)
57 | O=C(O)c1cc(Br)cs1 | -5% (inactive)
58 | CC(CCC(C)C)=NNc1ccc(S(N)(=O)=O)cc1[N+](=O)[O-] | 42.4% (active)
59 | NC(=O)C1CCN(C(=O)N[C@H]2CC(=O)N(c3ccc(F)cc3)C2)CC1 | 2% (inactive)
60 | COc1ccc(N2CCn3c(SCC(=O)Nc4ccc(OC)cc4OC)nnc32)cc1 | -12% (inactive)
61 | COc1ccc2nc(N(CCN3CCOCC3)C(=O)c3ccccc3S(C)(=O)=O)sc2c1 | 0% (inactive)
62 | Cn1c(Nc2ccccc2)cc(=O)n(C)c1=O | 43.6% (active)
63 | COc1ccc(OC)c(NC(=O)c2ccc(S(=O)(=O)NC3CC3)cc2)c1 | 16% (inactive)
64 | CN(C)S(=O)(=O)c1ccc(C(=O)NCc2nnc(SCc3c(F)cccc3Cl)o2)cc1 | 6% (inactive) and -7% (inactive)
65 | Cc1csc(OCC(=O)Nc2ccc(C)c(C)c2)n1 | -9.32% (inactive)
66 | Nn1c(SCC(=O)NC2CCCCC2)nnc(CCC(=O)O)c1=O | -5% (inactive)
67 | CSCC(C)(O)CNS(=O)(=O)c1cccc2ccccc12 (centres undefined) | -6% (inactive)
68 | COc1ccc(OC)c(NC(=S)NCc2ccc3c(c2)cc(C)n3C)c1 | 81.2% (active)
69 | Cc1cc(NC(=O)C(=O)NCc2cccnc2)ccc1N1CCCC1=O | 0% (inactive)
70 | COc1cccc(OC)c1C(=O)N1CCN(Cc2cccnc2)CC1 | 49% (active)
71 | NCc1n[nH]c(=O)c2ccccc12 | -2% (inactive) and -4% (inactive)
72 | Cc1c(NC(=O)CSc2cccc3cccnc23)c(=O)n(-c2ccccc2)n1C | 96% (active)

Row | Structure (SMILES) | inhibition
73 | O=C1CCCC(=O)N1CCS(=O)(=O)N1CCC(c2nnc(-c3ccco3)s2)CC1 | -4% (inactive)
74 | COc1ccc(/C=N/Nc2ccccc2[N+](=O)[O-])c(C(=O)O)c1OC | inactive
75 | COc1cc(NC(=O)CSc2nccn3nc(-c4ccc(Cl)cc4)cc23)cc(OC)c1 | 3% (inactive)
76 | CCc1ccc2nc(Nc3nc4ccc(NC(C)=O)cc4s3)sc2c1 | 2% (inactive)
77 | COc1ccc(OCC(=O)NN=C(C)CC(=O)Nc2ccc(OC)cc2[N+](=O)[O-])cc1 | -8.04% (inactive)
78 | N#CC1=C(N)Oc2c(sc3ccccc23)C1c1ccco1 (centres undefined) | 2.22% (inactive)
79 | O=c1[nH]c(=S)[nH]c2sc3c(c12)CCC3 | 18% (inactive)
80 | Cc1ccc(Nc2ccc(NCCN)nn2)nc1 | 89% (active)
81 | COc1ccccc1CCNC(=O)CSc1nnc2ccc(-c3cccnc3)nn12 | -8.11% (inactive) and 15% (inactive)
82 | CN1CCN(C(=O)c2ccc(-c3ccc(Br)cc3)o2)CC1 | 39% (active) and 2.72% (inactive)
83 | CCOC(=O)c1ccc(NC(=O)CSc2nnc(-c3cccs3)n2-n2cccc2)cc1 | 0% (inactive)
84 | CCOC(=O)c1c(-c2ccc(F)cc2)csc1NC(=O)CSc1n[nH]c(N)n1 | 9% (inactive)
85 | CC(C)C(=NNC(=O)Nc1ccccc1)c1ccccc1 | -2.11% (inactive)
86 | O=C(c1ccc(Cl)s1)N(Cc1nnc(-c2ccccc2Cl)o1)C1CC1 | -3.73% (inactive)
87 | CCn1ccnc1CN1CCN(C)CC1 | 0% (inactive)
88 | Cc1cc(C)c(S(=O)(=O)NCCC(=O)NCc2cccnc2)cc1N(C)S(C)(=O)=O | -9% (inactive)
89 | O=C1CCC(C(=O)Nc2nc(CC(=O)N3CCN(c4ccccn4)CC3)cs2)N1 (centres undefined) | 8% (inactive)
90 | CN1CCN(c2nc3ccc(NC(=O)c4ccc5c(c4)OCO5)cc3s2)CC1 | -2% (inactive)
91 | Cc1ccc(C(=O)N/C(=C\c2cccs2)C(=O)NCCc2ccccn2)cc1C | -25.3% (inactive)
92 | CCOC(=O)c1c(NC(=O)CSc2nnc(CN3CCOCC3)n2C)sc2c1CCCC2 | -3.23% (inactive)
93 | OCc1cccc2cccnc12 | 41.4% (inactive)
94 | C=CCn1c(SCC(=O)N2CCOCC2)nc2scc(-c3ccccc3Cl)c2c1=O | -1% (inactive)
